According to PubChem BioAssay AID624300 (Southern Research Specialized Biocontainment Screening …, 2012):
Out of some 2,400 compounds screened, about 360 (15%) were called active.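 The calls were made as follows: active = viability falls under 70% at one or more tested concentrations, taken as toxicity; inactive = viability stays over 70% at every dose.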 Only a sample is shown. Results with a measured potency or affinity are listed apart.

test: viability loss in HeLa cells – cytotoxicity control for MgcRacGAP inhibitor project, dose response (AID 624300); details: CellTiter-Glo luminescence, 24 h; series mostly up to 100 µM; viability: at the top concentration;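 also: 100% = median of untreated control wells on the same plate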

SMILES	viability
COC(=O)CC1SC(=O)NC1=Nc1ccc(O)cc1 (centres undefined)	113% (inactive)
S=c1[nH]c2ccccc2n2c(=S)[nH]nc12	87.8% (inactive)
O=C(CNC(=O)c1cccs1)N/N=C/c1ccc(O)cc1O	102% (inactive)
COc1ccc(N2CCN(C(CNS(=O)(=O)c3cccs3)c3cccnc3)CC2)cc1 (centres undefined)	98.2% (inactive)
O=C1Nc2ccccc2C1=Nc1ccc2[nH]c3ccccc3c2c1	103% (inactive)
COc1ccc(CN(C)CC(=O)Nc2ccc(Cl)cc2C(F)(F)F)c(OC)c1	82.5% (inactive)
O=S(=O)(O)c1ccc(O)c2cc(Nc3ccccc3)ccc12	104% (inactive)
O=S(=O)(O)c1cc(O)c2ccc(Nc3ccccc3)cc2c1	103% (inactive)
CCOc1ccccc1Oc1cn[nH]c1-c1ccc(O)cc1O	86.2% (inactive)
COc1cc(CNc2ccc3[nH]c(=O)[nH]c3c2)ccc1OCc1cccc(C)c1	97% (inactive)
O=C1ON=C(c2ccccc2)/C1=C/c1ccco1	81.6% (inactive)
COc1cc(/C=C2/C(=O)NN(c3ccc(Cl)cc3)C2=O)cc(Br)c1O	104% (inactive)
COC(=O)C1=C(O)/C(=C\c2ccc(O)c(OC)c2)N=C1C	104% (inactive)
CCOc1cc(/C=N/NC(=O)c2c(-c3ccccc3)noc2C)ccc1O	113% (inactive)
COc1cc(/C=C2\Oc3cc(O)ccc3C2=O)ccc1O	113% (inactive)
O=C1/C(=C/c2ccc(O)c(O)c2)Oc2cc(O)ccc21	100% (inactive)
O=[N+]([O-])c1cccc(S(=O)(=O)N/N=C/c2ccc(O)cc2)c1	114% (inactive)

SMILES	viability
COc1cc(/C=C/CN2CCC(Oc3ccc(C(=O)N4CCCC4)cc3)CC2)ccc1O	89.1% (inactive)
Nc1ccc(N2CCN(c3ccc(F)cc3)CC2)cc1	103% (inactive)
c1ccc(CNc2ccc(N3CCOCC3)cc2)cc1	99.7% (inactive)
COc1ncnc2c1ncn2CCCNc1ccc(C)c(C)c1	98.5% (inactive)
C/C(=N\Nc1nc2ccccc2[nH]1)c1cccs1	83% (inactive)
Cc1cc(C)nc(N/N=C/c2c[nH]c3ccccc23)n1	105% (inactive)
Cc1[nH]c2ccccc2c1/C=N/Nc1nncn1N	94.1% (inactive)
O=C(O)c1ccc(N/N=C/c2c[nH]c3ccccc23)cc1	103% (inactive)
O=c1cc(CN2CCOCC2)c2ccc(O)c(O)c2o1	87.7% (inactive)
COc1cc(/C=N/NC(=O)Cn2nnc3ccccc32)ccc1O	99.2% (inactive)
O=C(Nc1ccc(O)cc1)c1cc2ccccc2c(=O)s1	107% (inactive)
CC[N+](CC)(CC)CCCCOc1ccc2c(c1)C(=O)c1cc(OCCCC[N+](CC)(CC)CC)ccc1-2	99.7% (inactive)
FC(F)(F)c1cccc(N2CCC(N=CN3CCCCCC3)=N2)c1	94.9% (inactive)
Oc1ccc(C=NNc2ccccn2)c(O)c1	89.5% (inactive)
Oc1ccc(/C=N/Nc2ccc(C(F)(F)F)cn2)cc1	98% (inactive)
Nc1ccc(Nc2ccccc2)c(Cl)c1	94.6% (inactive)
Oc1cccc(Nc2ccccc2)c1	95.9% (inactive)
